Screens (PubChem BioAssay)
Shown are actives, neighbours in structure and some others; about 4.2% of the full set was active somewhere.
Integrin act MD = integrin-mediated muscular dystrophy alleviation activation. alpha7betagal myoblasts, beta-gal FDG fluorescence, 48 h. Potency, µM (highest dose often 38.3 µM), usual class: activators. 350,000 compounds, 0.064% hits. AID 624291; note: nearly all actives have a fitted effect of over 60% in size
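alpha7betagal+/- myoblasts (passage 13, 250/well) treated 48 h at 37C with compounds at 1:260 dilution of DMSO stock. Lysed, then beta-galactosidase activity read as FDG fluorescence (ex 480/em 540) after 30 min, with pre-read for autofluorescence.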
SW480 rereplic = inducers of DNA re-replication in SW480 colon cancer cells. 340,000 compounds, 1.8% hits. Potency, µM (doses to about 46.1 µM), usual class: activators. SW480 DNA re-replication, Hoechst DNA content imaging, 48 h; note: nearly all actives have a fitted effect of over 55% in size
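Readout is total intensity of Hoechst-stained nuclei, excited at 405 nm and collected at 500-530 nm. Compound treatment lasted 48 hr at 37 C in 5% CO2 before staining.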
MCF10A rereplic = DNA re-replication induction in MCF 10a cells | 350,000 compounds, 2.9% hits | MCF 10A DNA re-replication, Hoechst nuclear intensity, 48 h | Potency, µM (top dose mostly 46.1 µM), usual class: activators; note: nearly all actives have a fitted effect of over 50% in size
Mito fusion act = blocks mitochondrial division or promotes mitochondrial fusion; Potency, µM (titrated, usually from 46.1 µM), most hits filed as activators; 320,000 compounds, 0.23% hits; S. cerevisiae fusion-defective mutant growth rescue, CellTiterGlo 48 h; AID 485298; note: nearly all actives have a fitted effect of over 45% in size
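Read-out: ATP-based luminescence (CellTiterGlo, 10 min ambient) reporting growth of fusion-defective ts yeast after 48 hours at 37C on glycerol/ethanol YPEG medium in the presence of compound.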
AT treatment = potential ataxia-telangiectasia treatment; F2112 A-T fibroblasts, KAP-1 phosphorylation AlphaLISA; neocarzinostatin DNA damage 30 min before lysis; Potency, µM (top dose mostly 57.5 µM), actives largely listed as activators; 320,000 compounds, 0.19% hits; AID 485349; note: nearly all actives have a fitted effect of over 45% in size
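ATM-like activity read as KAP-1 phosphorylation via AlphaLISA donor/acceptor antibody pairs after lysis and 6 hr at 25C. Cells were ATM-null patient fibroblasts (F2112, hTERT), dosed 60 min, then exposed to the DSB inducer NCS for 30 min.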
Large screens that a line does not name were inactive; ! = a repeat was not active. Calls come from the whole dose curve; as a rule, active = well fitted activation curve with a large enough effect; inconclusive = small, poorly fitted or top-dose-only effect; inactive = no such curve, though single readings can be large or run the other way.

CC[C@H](C)[C@@H](NC(=O)O[C@@H]1C(=O)c2cc(OC)ccc2O[C@H]1c1ccc(OC)c(Br)c1)C(=O)OC	none
CC(C)Cn1cnc2c1c(=O)n(CC(=O)NC(=O)NC(C)(C)C)c(=O)n2Cc1ccccc1	SW480 rereplic inconclusive
Cn1cc(C(=O)[C@@H]2CCc3[nH]cnc3C2)c2ccccc21	none (no result: Integrin act MD, Mito fusion act, AT treatment)
CN(C)S(=O)(=O)c1ccc(NC(=O)c2ccc(Br)o2)cc1	none (no result: AT treatment)
COc1cc(OC)nc(-n2ncc(Br)c(Br)c2=O)n1	Integrin act MD inconclusive, MCF10A rereplic 4.6µM, Mito fusion act inconclusive
Cc1ccc(NC(=O)c2sc3nc(C)cc(C)c3c2N)cc1	none
O=C1CC(c2cccc(Cl)c2)Cc2nc(N3CCN(c4ccccc4)CC3)ncc21 (stereo not drawn)	none
CC(C)c1ccc(NC(=O)[C@H](Cc2c[nH]c3ccccc23)NC(=O)[C@@H]2Cc3ccccc3CN2)cc1	SW480 rereplic inconclusive, MCF10A rereplic 21µM
COc1cc2c(cc1OC)C1(NCC2)C(=O)Nc2ccccc21 (stereo not drawn)	none
FC(F)(F)c1ccc(/C=N/N2CCN(Cc3cccc4ccccc34)CC2)cc1	none
CCN(CC(=O)Nc1ccccc1OC)CC(=O)Nc1ccccc1-c1ccccc1	SW480 rereplic inconclusive, MCF10A rereplic 14.6µM
O=C(/C=C/c1cccc(Cl)c1)c1ccc([N+](=O)[O-])o1	SW480 rereplic 1.5µM, MCF10A rereplic 2.3µM
CC(C)CN1CCC(Oc2cccc(C(=O)NCCc3ccccc3)c2)CC1	none
COc1ccc(Cl)cc1NC(=O)Cn1cccc1	MCF10A rereplic inconclusive
O=C(CCC(=O)Nc1ccc(Cl)cc1Cl)N/N=C/c1ccc([N+](=O)[O-])o1	SW480 rereplic 4.6µM, MCF10A rereplic inconclusive
CCc1ccc(C(=O)C(C)OC(=O)Cc2n[nH]c(=O)c3ccccc23)cc1 (stereo not drawn)	SW480 rereplic inconclusive, MCF10A rereplic 15µM
Cc1ccc(CNC(=O)Cc2ccc(-n3cccc3)cc2)cc1	SW480 rereplic 4.1µM, MCF10A rereplic 5.8µM
COc1ccccc1C(=O)N=c1sc2c(C)ccc(OC)c2n1C	SW480 rereplic inconclusive, MCF10A rereplic inconclusive, AT treatment 16µM
COc1ccc(C(CNC(=O)c2ccc(C)c(S(=O)(=O)N3CCCCC3)c2)N2CCCC2)cc1 (stereo not drawn)	none (no result: Mito fusion act, AT treatment)
COc1ccc(CCC(=O)N2CCN(S(=O)(=O)c3ccc(OC)c([N+](=O)[O-])c3)CC2)cc1	none (no result: SW480 rereplic, MCF10A rereplic, Mito fusion act, AT treatment)
CCCCn1c(N)c(N(CC)C(=O)c2cccs2)c(=O)[nH]c1=O	none (no result: Mito fusion act)
C/C(=N\NC(=O)C1(C)CC1(Br)Br)c1cccc(NC(=O)c2ccc(C)o2)c1 (stereo not drawn)	none
CC(=O)C1=C(O)C(=O)N(c2ccccn2)C1c1ccccc1[N+](=O)[O-] (stereo not drawn)	SW480 rereplic 20.6µM, MCF10A rereplic inconclusive
COCCCNC(=O)/C(C#N)=C/c1c(N2CCN(C)CC2)nc2ccccn2c1=O	SW480 rereplic inconclusive, MCF10A rereplic 20.6µM, AT treatment inconclusive
O=S(=O)(Nc1ccc(Cl)nn1)c1ccccc1	SW480 rereplic inconclusive, MCF10A rereplic 13µM
COC(=O)c1ccc(NC(=O)CSC2=NCCN2)cc1	SW480 rereplic inconclusive, MCF10A rereplic 15µM
Cc1ccc(Sc2c(C=O)c3ccccc3n2C)cc1	SW480 rereplic 14.6µM, MCF10A rereplic inconclusive, Mito fusion act inconclusive
Cc1cc(O)c(C(=O)/C=C/c2cccc([N+](=O)[O-])c2)c(=O)o1	MCF10A rereplic inconclusive
CCN1CCN(CCCNC(=O)c2ccc(/C=C3/Oc4ccccc4N(Cc4cccc(C)c4)C3=O)cc2)CC1	SW480 rereplic 2.6µM, MCF10A rereplic 1.8µM
CC#Cc1cc2c(cc1O)CCC1C2CCC2(C)C(O)CCC12 (stereo not drawn)	SW480 rereplic 9.2µM, MCF10A rereplic 8.2µM (no result: Mito fusion act, AT treatment)
CS(=O)(=O)Nc1ccc([N+](=O)[O-])cc1Oc1ccccc1	Mito fusion act 23µM! (no result: Integrin act MD)
